Test results reported in ChEMBL document CHEMBL4513135, “CO-ADD screening of IQOG CSIS (Spain) compounds”.
Potency and affinity values are given separately.

Tested on: Candida albicans
Conditions: 32 ug/mL

Compound	Inhibition
C#CCN(C)c1nc(N(C)CC#C)c(C#N)cc1C#N	2.14%
CCOC(=O)c1c(C)nc(NC2CCN(Cc3ccccc3)CC2)c(C#N)c1-c1ccccc1	3.26%
C#CCN(C)c1nc(OC)c(C#N)cc1C#N	2.65%
NNC(=O)CCc1c[nH]c2ccccc12	0.67%
Cc1cc(Br)cc(C)c1NC=C(C#N)C#N	1.62%
CCOC(=O)c1c(C)nc(NCC2CCN(Cc3ccccc3)CC2)c(C#N)c1-c1ccccc1	2.46%
Cl.N#Cc1c(Cl)nc(N)nc1NCCO	1.9%
NNC(=O)c1cc2ccccc2n1Cc1ccccc1	-0.41%
Cc1ccc(CNNC(=O)c2c[nH]c3ccccc23)cc1	-1.04%
Cc1ccccc1-c1c(C=N)c(N)nc2c1S(=O)(=O)OC2(C)C	-0.01%
CCOc1nc2nc3c(c(N)c2cc1C#N)CCCC3	2.23%
Cn1c(C(=O)N2CCOCC2)cc2cc(OCCCC3CCN(Cc4ccccc4)CC3)ccc21	1.38%
COc1ccccc1[C@H]1c2c(ccc3ccccc23)O/C(=N\Br)[C@@]1(Br)C#N	8.63%
C#CCN(C)c1nc(NCC2CCN(Cc3ccccc3)CC2)c(C#N)c(-c2ccccc2)c1C#N	0.51%
O=C(NNCc1c[nH]c2ccccc12)c1cccc2ccccc12	1.53%
O=C(O)n1ccc2ccccc21	4.1%
C#CCNc1nc(Cl)c(C#N)c(-c2ccccc2)c1C#N	1.27%
CNN=C1N=C(SCc2ccccc2)SC1=O	-0.64%
N#C/C(=C\c1ccccc1)C(=O)c1ccccc1	4.89%
O=C(NN=Cc1c[nH]c2ccccc12)c1cccc2ccccc12	1.76%

Compound	Inhibition
C#CCN1CCc2nc3nc(N4CCCC4)c(C#N)cc3c(N)c2C1	1.92%
CN1C/C(=C\Cl)n2c1c(C#N)cc(C#N)c2=O	1.11%
N#Cc1cc(C#N)c(N2CCCC2)nc1N	1.23%
CCOC(=O)c1cc2cc(OCc3ccccc3)ccc2[nH]1	1.86%
COc1ccc(C2C(C#N)=C(Cl)Oc3c2ccc2ccccc32)cc1OC (stereo not given)	18.1%
COc1nc(N)c(C#N)cc1C#N	3.36%
N#Cc1cc(C#N)c(N2CCCC2)nc1N1CCCC1	-0.31%
COc1cccc(C2C(C#N)=C(N)Oc3[nH]nc(C)c32)c1 (stereo not given)	0.08%
Cc1ccc(C(O)SNNc2ncnc3c2c(C)nn3-c2ccccc2)cc1 (stereo not given)	1.06%
COc1cccc(C=C2N=C(c3ccccc3)OC2=O)c1OC(C)=O	-1.1%
Nc1c2c(nc3c1C(c1ccc(O)cc1)c1c(ccc4ccccc14)O3)CCCC2 (stereo not given)	2.15%
C#CCN(C)c1nc(NCCCCC2CCN(Cc3ccccc3)CC2)c(C#N)cc1C#N	3.03%
Cl.OCCCC1CCNCC1	1.52%
CCOC(=O)c1cn(C)c2ccccc12	7.9%
CCOC(=O)c1c(C)nc2nc3c(c(N)c2c1-c1ccccc1OC)CCCCC3	-0.21%
Cc1nc(NO)c2c(C)nn(-c3ccccc3)c2n1	0.21%
O=Cc1ccc(OCCO[N+](=O)[O-])cc1	5.46%
N#CC1=C(Cl)Oc2c(ccc3ccccc23)C1c1cccc([N+](=O)[O-])c1 (stereo not given)	6.77%
COc1cccc(C2c3ccc4ccccc4c3OC(=NBr)C2(Br)C#N)c1 (stereo not given)	-0.64%
COc1cc(C2c3ccc4ccccc4c3Oc3nc4c(c(N)c32)CCCC4)ccc1O.Cl (stereo not given)	-0.98%

Tested on: Cryptococcus neoformans
Conditions: Concentration 32 ug.mL-1; ASSAY_TEST Inhibition of Fungal Growth; detection method Resazurin; Absorption (OD600-OD570); plate type 384well; NBS; CORNING #3640

Compound	Inhibition
C#CCN(C)c1nc(N(C)CC#C)c(C#N)cc1C#N	-56.65%
CCOC(=O)c1c(C)nc(NC2CCN(Cc3ccccc3)CC2)c(C#N)c1-c1ccccc1	-46.25%
C#CCN(C)c1nc(OC)c(C#N)cc1C#N	-43.21%
NNC(=O)CCc1c[nH]c2ccccc12	-3.69%
Cc1cc(Br)cc(C)c1NC=C(C#N)C#N	-6.77%
CCOC(=O)c1c(C)nc(NCC2CCN(Cc3ccccc3)CC2)c(C#N)c1-c1ccccc1	-54.17%
Cl.N#Cc1c(Cl)nc(N)nc1NCCO	8.33%
NNC(=O)c1cc2ccccc2n1Cc1ccccc1	-2.53%
Cc1ccc(CNNC(=O)c2c[nH]c3ccccc23)cc1	-5.03%
Cc1ccccc1-c1c(C=N)c(N)nc2c1S(=O)(=O)OC2(C)C	-3.14%
CCOc1nc2nc3c(c(N)c2cc1C#N)CCCC3	-62.45%
Cn1c(C(=O)N2CCOCC2)cc2cc(OCCCC3CCN(Cc4ccccc4)CC3)ccc21	-96.05%
COc1ccccc1[C@H]1c2c(ccc3ccccc23)O/C(=N\Br)[C@@]1(Br)C#N	-5.55%
C#CCN(C)c1nc(NCC2CCN(Cc3ccccc3)CC2)c(C#N)c(-c2ccccc2)c1C#N	-3.47%
O=C(NNCc1c[nH]c2ccccc12)c1cccc2ccccc12	-1.11%
O=C(O)n1ccc2ccccc21	-3.58%
C#CCNc1nc(Cl)c(C#N)c(-c2ccccc2)c1C#N	-7.07%
CNN=C1N=C(SCc2ccccc2)SC1=O	-3.27%
N#C/C(=C\c1ccccc1)C(=O)c1ccccc1	5.95%
O=C(NN=Cc1c[nH]c2ccccc12)c1cccc2ccccc12	-3.56%

Compound	Inhibition
C#CCN1CCc2nc3nc(N4CCCC4)c(C#N)cc3c(N)c2C1	-92.31%
CN1C/C(=C\Cl)n2c1c(C#N)cc(C#N)c2=O	-52.5%
N#Cc1cc(C#N)c(N2CCCC2)nc1N	-54.35%
CCOC(=O)c1cc2cc(OCc3ccccc3)ccc2[nH]1	-3.27%
COc1ccc(C2C(C#N)=C(Cl)Oc3c2ccc2ccccc32)cc1OC (stereo not given)	-55.36%
COc1nc(N)c(C#N)cc1C#N	-30.91%
N#Cc1cc(C#N)c(N2CCCC2)nc1N1CCCC1	-5.24%
COc1cccc(C2C(C#N)=C(N)Oc3[nH]nc(C)c32)c1 (stereo not given)	-0.28%
Cc1ccc(C(O)SNNc2ncnc3c2c(C)nn3-c2ccccc2)cc1 (stereo not given)	-5.03%
COc1cccc(C=C2N=C(c3ccccc3)OC2=O)c1OC(C)=O	-5.03%
Nc1c2c(nc3c1C(c1ccc(O)cc1)c1c(ccc4ccccc14)O3)CCCC2 (stereo not given)	-0.6%
C#CCN(C)c1nc(NCCCCC2CCN(Cc3ccccc3)CC2)c(C#N)cc1C#N	-41.21%
Cl.OCCCC1CCNCC1	-1.05%
CCOC(=O)c1cn(C)c2ccccc12	-4.62%
CCOC(=O)c1c(C)nc2nc3c(c(N)c2c1-c1ccccc1OC)CCCCC3	-93.54%
Cc1nc(NO)c2c(C)nn(-c3ccccc3)c2n1	-3.47%
O=Cc1ccc(OCCO[N+](=O)[O-])cc1	-2.32%
N#CC1=C(Cl)Oc2c(ccc3ccccc23)C1c1cccc([N+](=O)[O-])c1 (stereo not given)	-37.01%
COc1cccc(C2c3ccc4ccccc4c3OC(=NBr)C2(Br)C#N)c1 (stereo not given)	-51.44%
COc1cc(C2c3ccc4ccccc4c3Oc3nc4c(c(N)c32)CCCC4)ccc1O.Cl (stereo not given)	-5.33%
